The source of these data is PMC4336329 (PLoS ONE, 2015).

Structures are written as SMILES. The campaign covered roughly 310,000 compounds. About 14,000 (4.5%) showed an effect of 50% or more. Effects have a minus sign here. The full list was thinned out, with strong results kept by preference.
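Also: peak tail current of the secondary pulse compared with the same well before compound.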

Sequence of human ether-à-go-go-related gene (hERG) potassium channel (Q12809 whole entry, looked up): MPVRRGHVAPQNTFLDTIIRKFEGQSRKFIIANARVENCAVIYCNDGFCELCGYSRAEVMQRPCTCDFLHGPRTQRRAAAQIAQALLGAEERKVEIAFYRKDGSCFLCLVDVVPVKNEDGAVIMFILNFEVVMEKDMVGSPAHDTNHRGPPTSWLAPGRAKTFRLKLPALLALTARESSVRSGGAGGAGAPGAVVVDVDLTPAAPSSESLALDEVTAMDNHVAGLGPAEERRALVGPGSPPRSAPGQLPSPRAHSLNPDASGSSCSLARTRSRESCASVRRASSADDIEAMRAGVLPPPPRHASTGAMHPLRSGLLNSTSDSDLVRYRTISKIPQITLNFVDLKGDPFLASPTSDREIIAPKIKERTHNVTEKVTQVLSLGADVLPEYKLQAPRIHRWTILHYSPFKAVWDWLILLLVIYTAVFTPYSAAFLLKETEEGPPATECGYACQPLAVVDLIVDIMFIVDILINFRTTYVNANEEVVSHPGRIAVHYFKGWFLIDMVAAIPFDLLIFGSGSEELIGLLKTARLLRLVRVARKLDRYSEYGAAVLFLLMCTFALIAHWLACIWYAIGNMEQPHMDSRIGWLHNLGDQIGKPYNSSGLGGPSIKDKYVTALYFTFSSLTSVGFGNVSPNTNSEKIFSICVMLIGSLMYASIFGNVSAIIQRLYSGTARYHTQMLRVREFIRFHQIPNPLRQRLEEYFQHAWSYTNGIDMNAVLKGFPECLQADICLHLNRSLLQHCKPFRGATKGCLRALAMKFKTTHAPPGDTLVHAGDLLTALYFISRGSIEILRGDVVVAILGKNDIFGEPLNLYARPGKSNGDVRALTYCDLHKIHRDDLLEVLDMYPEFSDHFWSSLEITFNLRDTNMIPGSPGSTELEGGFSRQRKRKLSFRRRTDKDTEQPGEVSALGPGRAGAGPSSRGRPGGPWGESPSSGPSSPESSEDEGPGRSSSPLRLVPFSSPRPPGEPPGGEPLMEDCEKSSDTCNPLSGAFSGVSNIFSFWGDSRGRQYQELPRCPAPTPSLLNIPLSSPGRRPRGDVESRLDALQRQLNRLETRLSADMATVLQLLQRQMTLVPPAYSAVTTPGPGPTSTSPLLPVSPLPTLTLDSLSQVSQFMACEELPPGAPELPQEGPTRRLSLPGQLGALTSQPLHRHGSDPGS

The assay addresses human ether-à-go-go-related gene (hERG) potassium channel (human, UniProt Q12809). Description: primary screen, population patch clamp on CHO cells stably expressing hERG; higher = less effect of the substance.
On to `Cc1ccc([N+](=O)[O-])cc1NC(=O)/C=C/C(=O)O`, for which the “hERG current change (%, negative = inhibition) at 10uM” value is reported as -2.79%.
For the compound `O=C(C1CCN(C2CCN(Cc3cccc4c3OCO4)CC2)CC1)N1CCOCC1`, the “hERG current change (%, negative = inhibition) at 10uM” value came to -34.7%.
In the case of `CCNc1nc(NCC)nc(OCCOC(=O)Nc2ccccc2)n1`, the “hERG current change (%, negative = inhibition) at 10uM” value is listed as -0.811%.
As to `COc1ccc(-c2c[n+]3c4n2CCCCC4=C(c2ccc(Br)cc2)C3)cc1.[Br-]`, the “hERG current change (%, negative = inhibition) at 10uM” value is -75.1%.
For the compound `CSCC(=O)N1CCCC(C(=O)c2cc(F)ccc2F)C1` (stereo not shown), the “hERG current change (%, negative = inhibition) at 10uM” value is -1.1%.
On to `O=C(CN1CCN(S(=O)(=O)c2ccc(F)cc2)CC1)Nc1ccc(Cl)cn1`, for which the “hERG current change (%, negative = inhibition) at 10uM” value is -62.7%.
For `CC(O)CNCc1ccc(Cl)cc1Cl.Cl` (stereo not shown), the “hERG current change (%, negative = inhibition) at 10uM” value was 12.3%.
As to `COc1ccc(C(=O)c2nccc3ccccc23)cc1`, the “hERG current change (%, negative = inhibition) at 10uM” value is 0.535%.
With `CCC1CCCCN1CCCNC(=O)CNC(=O)c1nn(-c2ccc(OC)c(Cl)c2)c(=O)c2ccccc12` (stereo not shown), the “hERG current change (%, negative = inhibition) at 10uM” value was -39.4%.
With `Cc1ccc2c(c1)C1CN(C)CCC1N2S(=O)(=O)c1ccc(C(C)C)cc1` (stereo not shown), the “hERG current change (%, negative = inhibition) at 10uM” value was -73.4%.
Turning to `Cc1nc(CNC(=O)CC2C(=O)NCCN2Cc2ccc(F)cc2)cs1` (stereo not shown), the “hERG current change (%, negative = inhibition) at 10uM” value came to 11.9%.
`O=C(N/N=C/c1ccccn1)C(O)c1ccccc1` (stereo not shown): the “hERG current change (%, negative = inhibition) at 10uM” value is listed as 9.82%.
With `CC(C)C(=O)NS(=O)(=O)c1ccc(N)cc1`, the “hERG current change (%, negative = inhibition) at 10uM” value is on record as 8.54%.
The result for `CN1CCc2nc(N)c(C#N)c(-c3ccccc3)c2C1` reads -7.5%; that for `O=C(NCc1ccccc1)c1onc(CSc2ccccc2)c1C(=O)NCC1CC1`, -33.4%.
On to `CCCC(=O)Nc1nnc(CC(=O)N2CCCC2)s1`, for which the “hERG current change (%, negative = inhibition) at 10uM” value is recorded as 7.72%.
Consider `Cc1ccc(-c2nnc(N3CCCCC3)c3ccccc23)cc1S(=O)(=O)N1CCN(C)CC1`, for which the “hERG current change (%, negative = inhibition) at 10uM” value is given as -58.7%.
Turning to `O=S(=O)(CCc1nc2ccccc2o1)c1ccc(Cl)cc1`, the “hERG current change (%, negative = inhibition) at 10uM” value is given as -7.14%.
As for `O=C(O)c1cc(-c2ccc(Cl)cc2)n(-c2ccccc2)n1`, the “hERG current change (%, negative = inhibition) at 10uM” value is reported as 30.3%.
In the case of `CCOc1ccc2nc(N3CCC(C(=O)N4CCN(c5ccccn5)CC4)CC3)sc2c1`, the “hERG current change (%, negative = inhibition) at 10uM” value is reported as -45.7%.
The result for `O=C(COc1cccc(C(F)(F)F)c1)Nc1cccnc1` reads 4.03%.
Consider `O=C(CN1CCCC1)Nc1ccc(NC(=O)Nc2ccccc2)cc1`, for which the “hERG current change (%, negative = inhibition) at 10uM” value was 6.42%.
As for `O=C1c2ccccc2NC(c2c(Cl)cccc2Cl)N1Cc1ccccc1` (stereo not shown), the “hERG current change (%, negative = inhibition) at 10uM” value stood at 7.98%.
As to `COc1ccc(NC(=O)CN2CCN(S(=O)(=O)c3ccc(Br)cc3)CC2)c(OC)c1`, the “hERG current change (%, negative = inhibition) at 10uM” value is given as 19.8%.
In the case of `COc1cccc(OC)c1C(=O)N1CCN(Cc2ccc3c(c2)OCO3)CC1`, the “hERG current change (%, negative = inhibition) at 10uM” value was -12%.
Take `COc1ccc(CN(C)C(=O)Cc2ccc(S(=O)(=O)N3CCOCC3)s2)cc1OC`: the “hERG current change (%, negative = inhibition) at 10uM” value is given as 7.58%.
As to `O=C(CNC(=O)c1ccc(Br)cc1)NCCc1nc2ccccc2[nH]1`, the “hERG current change (%, negative = inhibition) at 10uM” value is -6.76%.
`COc1cc(NC(=O)C(=O)Nc2ccc3nc4n(c(=O)c3c2)CCCCC4)cc(OC)c1OC`: the “hERG current change (%, negative = inhibition) at 10uM” value is listed as -1.55%.
The result for `CC[C@H]1OC(=O)[C@H](C)[C@@H](O[C@H]2C[C@@](C)(OC)[C@@H](O)[C@H](C)O2)[C@H](C)[C@@H](O[C@@H]2O[C@H](C)C[C@H](N(C)C)[C@H]2O)[C@](C)(O)C[C@@H](C)CN(C)[C@H](C)[C@@H](O)[C@]1(C)O` reads 1.55%; that for `COc1ccc(C2Nc3ccccc3NC3=C2C(=O)CC(C)(C)C3)cc1O` (stereo not shown), 19%; that for `Cc1ccccc1Cn1c(C(C)O)nc2ccccc21` (stereo not shown), 4.7%.
Turning to `COc1ccc(-n2c(COc3ccc(Cl)cc3)nnc2SCc2ccc(C#N)cc2)cc1`, the “hERG current change (%, negative = inhibition) at 10uM” value is reported as 0.977%.
The result for `CCN(CC)CCNc1nc(-c2ccc(OC(F)F)cc2)c(C)s1` reads -77.8%.
In the case of `CC(=O)NC1C(OCc2cccc(Br)c2)OC(COC(C)=O)C(OC(C)=O)C1OC(C)=O` (stereo not shown), the “hERG current change (%, negative = inhibition) at 10uM” value amounted to -12.4%.
Take `COc1ccc(C(=O)N/C(=C/c2ccc(Cl)cc2)C(=O)Nc2ccc(C(=O)O)cc2)cc1`: the “hERG current change (%, negative = inhibition) at 10uM” value stood at 11.4%.
On to `CN1CCN(c2ccc(NC(=O)CSc3ccccc3)cc2F)CC1`, for which the “hERG current change (%, negative = inhibition) at 10uM” value is -68.4%.
The same measure for `O=C(CSc1nncc2ccccc12)Nc1ccc(C(=O)O)cc1`: 10.6%.
The same measure for `COc1ccc(Nc2ncccc2C(=O)Nc2ccccc2)cc1`: -9.63%; for `COc1ccc(S(=O)(=O)Cc2ccc(C(=O)NCCCN(C)c3ccccc3)o2)cc1`: -59.4%.
In the case of `COc1ccc(S(=O)(=O)N2CCCC2C(=O)Nc2nc3c(s2)CCCC3)cc1` (stereo not shown), the “hERG current change (%, negative = inhibition) at 10uM” value is -14%.
Consider `COc1ccc(NC(=S)N2CCN(c3ccc([N+](=O)[O-])cc3)CC2)cc1OC`, for which the “hERG current change (%, negative = inhibition) at 10uM” value is on record as -77.3%.
As to `CC(=O)NCCc1ccc(S(=O)(=O)Nc2ccc3c(c2)OCCO3)cc1`, the “hERG current change (%, negative = inhibition) at 10uM” value stood at 12.3%.
The same measure for `Cc1ccc(-n2nnnc2SC(C)C(=O)Nc2ccc(Cl)cn2)cc1` (stereo not shown): -22.1%.
